Bioassay records (PubChem BioAssay)
AmpC inh no detg = blocks E. coli AmpC beta-lactamase in detergent-free assay; P00811; AmpC nitrocefin hydrolysis, absorbance 480 nm, 0.0001% Triton; Potency, µM (doses to about 57.1 µM), without a hit: at the highest dose activity change, negative = inhibition, actives largely listed as inhibitors; hit rate 0.52% among 330,000; AID 485341;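 also: plate controls were no compound for no effect and no enzyme for full effect; nearly all actives have a fitted effect of over 20% in size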
Target sequence (P00811 whole entry, looked up): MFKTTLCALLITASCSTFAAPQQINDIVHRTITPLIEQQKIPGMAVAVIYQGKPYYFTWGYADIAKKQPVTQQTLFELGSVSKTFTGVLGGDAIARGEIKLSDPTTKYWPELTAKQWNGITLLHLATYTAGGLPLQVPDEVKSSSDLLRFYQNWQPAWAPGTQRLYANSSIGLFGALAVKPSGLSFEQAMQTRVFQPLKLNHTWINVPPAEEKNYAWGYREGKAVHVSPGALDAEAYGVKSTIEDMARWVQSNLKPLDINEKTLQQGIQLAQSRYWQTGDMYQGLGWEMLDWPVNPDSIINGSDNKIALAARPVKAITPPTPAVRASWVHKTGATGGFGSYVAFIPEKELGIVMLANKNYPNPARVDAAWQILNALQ
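AmpC (5.3 nM in the dispensed reagent) in 20 mM phosphate pH 7.0 with 0.01% (detergent screen) or 0.0001% Triton X-100 was preincubated with compounds for 15 min at room temperature. Nitrocefin was then added from an 800 uM solution, and hydrolysis was followed at 480 nm.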
VACV Venus inh = vaccinia inhibition (Venus reporter); AID 720580; Potency, µM (doses to about 36.5 µM), without a hit: at the top dose activity change, negative = inhibition, usual class: inhibitors; hit rate 0.46% among 330,000; Vaccinia virus Venus reporter expression, fluorescence; calls by dose curve; tested in A549 cells; also: nearly all actives have a fitted effect of over 30% in size
VACV mCherry inh = vaccinia inhibition (mCherry reporter). AID 720579. hit rate 0.63% among 310,000. Vaccinia virus mCherry reporter infection, fluorescence. Potency, µM (series often up to 36.5 µM), for the others: at the top dose activity change, negative = inhibition, actives largely listed as inhibitors; calls by dose curve; tested in A549 cells; also: nearly all actives have a fitted effect of over 35% in size
AmpC inh detg = blocks E. coli AmpC beta-lactamase in detergent assay; P00811; hit rate 0.041% among 370,000; Potency, µM (highest dose often 114 µM), without a hit: at the top dose activity change, negative = inhibition, most hits filed as inhibitors; AID 485294; AmpC hydrolysis of nitrocefin, absorbance 480 nm, 0.01% Triton;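 also: 0% = no-compound wells and -100% = no-enzyme wells; nearly all actives have a fitted effect of over 25% in size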
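20 mM phosphate pH 7.0 + 0.01% (detergent screen) or 0.0001% Triton X-100; 5.3 nM AmpC reagent; cpd preinc 15 min RT; nitrocefin (800 uM stock) to start; A480 q20 s × 4 min; Activity was normalised to no-enzyme and no-compound control wells.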
* marks the source's active call; other numbers are inactive results; i = inactive; ? = inconclusive; · = not tested or not shown; [ ] = remark or other dose. This is a sample that favours compounds with a hit; in the whole collection about 1.1% have one here. Unless noted, calls follow the shape of the dose curve; as a rule, active = well fitted curve in the direction sought with a large enough effect; inconclusive = small, poorly fitted or top-dose-only effect, or another doubt; inactive = no such curve, though single readings can be large; an effect the other way counts as inactive or inconclusive. Unless noted, % is scaled to controls: 0 for no effect and ±100 for the full control effect; potency is read from the fitted curve at half-maximal effect.

SMILES	AmpC inh no detg	VACV Venus inh	VACV mCherry inh	AmpC inh detg
CC(C)C[C@H]1CN=C(Nc2ccccc2)N1CC1CCC(C(C)(C)C)CC1 (stereo partly drawn)	77.5%	?	28.2µM*	-0.4%
Cc1ccc(NC(=O)C(OC(=O)c2ccc(O)cc2)c2ccccc2)cc1Cl (stereo not drawn)	7.08µM*	·	·	-3.4%
c1cc2c3c(cccc3c1)NC1(CCC3(CC1)Nc1cccc4cccc(c14)N3)N2	-30.3%	10µM*	?	-4.7%
COc1ccc(-c2nc3ccc(C)cn3c2NCc2ccccc2)cc1SC1CCCCC1	61.5%	?	i	0.0%
COc1cccc(/C=N/Nc2nccnc2Cl)c1O	-28.8%	?	1.26µM*	-1.5%
CC(OC(=O)CCc1cc(C(C)(C)C)c(O)c(C(C)(C)C)c1)C(=O)NC1CC1 (stereo not drawn)	143.8%	-18.2%	12.6µM*	-13.8%
CN(C)S(=O)(=O)c1cccc(NC(=S)NNC(=O)c2cc3ccccc3cc2O)c1	25.1µM*	-21.0%	?	-1.4%
O=C1CCCCN1CCC(=O)N1CCOc2ccc(C(O)C3CCCCC3)cc2C1 (stereo not drawn)	·	-7.7%	-11.0%	·
CO[C@H]1[C@H](NC(=O)c2cccs2)c2ccccc2C12CCN(Cc1cccn1-c1cccnc1)CC2	·	-4.4%	-9.4%	·
O=C1Cc2cc(NS(=O)(=O)c3ccc([N+](=O)[O-])cc3)cc3c2N1CCC3	6.9%	?	10µM*	10.0%
CCOC(=O)CSc1nc2nc(C)cc(C)n2n1	10µM*	3.5%	-10.1%	?
COc1ccc(OC)c(-c2cc(Cl)c3c(c2)CC(CNC(=O)c2cccnc2SC)O3)c1 (stereo not drawn)	·	-13.0%	-14.7%	·
CCC(Sc1nc2ccsc2c(=O)n1Cc1ccc(C(=O)O)cc1)C(=O)Nc1ccc(C)c(Cl)c1 (stereo not drawn)	8.91µM*	·	·	-0.8%
Cc1cc(S(=O)(=O)NCCc2csc(-c3cccc(F)c3)n2)ccc1F	·	11.2µM*	?	-5.7%
COc1cc(-c2cc(C)c3c(OC)ccc(OC)c3n2)cc2c1OCCN(Cc1cn(C)nc1C)C2	·	21.6%	11.7%	·
CC(c1nnc(Sc2nnnn2-c2ccccc2)n1-c1ccc(F)cc1)N(C)C (stereo not drawn)	-2.7%	?	12.6µM*	-7.5%
CCCCCCN1C[C@H](n2cc(-c3ccc(F)cc3)nn2)[C@@H](O)C[C@@H]1c1ccc(Cl)cc1	·	14.1µM*	?	·
O=C(NNC(=O)c1cc2ccccc2cc1O)Nc1ccc(F)cc1F	12.6µM*	-12.3%	i	2.3%
COc1ccc(CN2CCCC(c3nc(C)ncc3-c3ccc(F)cc3)C2)c(OC)c1OC (stereo not drawn)	·	-16.4%	-12.3%	·
CCN(CC)S(=O)(=O)c1ccc(NC(=O)Nc2cccc(C(F)(F)F)c2)cc1	-39.6%	·	·	-0.8%
O=S(=O)(O)c1cc(O)c2c(O)c(N=Nc3cc(Cl)ccc3O)c(S(=O)(=O)O)cc2c1	-34.2%	421.0%	491.2%	-8.9%
CCC1C(=O)NCCN1Cc1ccc2c(c1)CN(Cc1cccc(OC)c1OC)CCO2 (stereo not drawn)	·	-4.5%	-4.7%	·
CC(=O)c1cccc(NC(=O)COC(=O)c2ccccc2OCc2cccc(Br)c2)c1	·	-9.7%	-19.5%	·
Cn1cc(S(=O)(=O)N2CCN(c3cccc(Cl)c3)CC2)c(=O)n(C)c1=O	40.5%	-11.7%	-1.8%	8.9%
O=C(NCCn1cc(SCc2ccc(C(F)(F)F)cc2)c2ccccc21)c1cccs1	·	-27.8%	?	6.4%
SMILES	AmpC inh no detg	VACV Venus inh	VACV mCherry inh	AmpC inh detg
CC1COC2=C1C(=O)C(=O)c1c2ccc2c1CCCC2(C)C (stereo not drawn)	·	8.7%	-4.7%	·
COc1cc2nc(N(C)C)c(CNCCc3c[nH]c4ccccc34)cc2c(OC)c1OC	·	1.6%	-10.4%	·
O=C(N/N=C/c1sc2ccccc2c1O)c1ccccc1	-19.4%	-23.3%	10µM*	-1.0%
COC(=O)C1(C(=O)OC)NOC2C(=O)N(c3ccc(Cl)cc3Cl)C(=O)C21 (stereo not drawn)	4.47µM*	·	·	5.5%
CC(=O)NC(=C(Cl)Cl)S(=O)(=O)c1ccccc1	3.0%	8.91µM*	7.94µM*	?
Cc1cc(S(=O)(=O)c2ccc(Cl)cc2)nc(S(=O)(=O)c2ccc(Cl)cc2)c1C#N	·	11.2µM*	11.2µM*	·
CC(=O)OC1CC(OC2C(O)CC(OC3C(O)CC(OC4CCC5(C)C(CCC6C5CC(O)C5(C)C(C7=CC(=O)OC7)CCC65O)C4)OC3C)OC2C)OC(C)C1OC1OC(CO)C(O)C(O)C1O (stereo not drawn)	·	0.891µM*	2.51µM*	·
C=C1C=C(C)n2ncc(C(=O)N(CCc3ccccc3)Cc3ccccc3)c2N1	·	-10.7%	-12.8%	·
CN1CCO/C1=C(\C(Cl)=C(Cl)Cl)[N+](=O)[O-]	-8.0%	-3.4%	-6.4%	2.0%
COC(=O)C(NC(=O)c1ccccc1C)(Nc1ncc(S(=O)(=O)c2ccc([N+](=O)[O-])cc2)s1)C(F)(F)F (stereo not drawn)	-38.9%	·	·	?
COCc1ccc(CN2Cc3ccccc3OC(c3ccccc3F)C2)o1 (stereo not drawn)	·	-28.3%	i	·
Cc1ccccc1Nc1c(N)c(=O)oc2ccccc12	0.316µM*	·	·	1.6%
Cc1cnc(-n2ncc(C(=O)N(C)CC3CCCN(C)C3)c2C2CC2)nc1-c1cccs1 (stereo not drawn)	·	-11.6%	-19.8%	·
Cc1ccc(C)c(S(=O)(=O)/N=C2\C=C(NS(=O)(=O)c3ccccc3)C(=O)c3ccccc32)c1	-47.3%	8.5%	?	-6.4%
C=CCN(c1ccccc1)S(=O)(=O)c1cccc(C(=O)Nc2ccncc2)c1	-26.8%	-16.1%	-5.7%	-11.4%
COc1cc(OC)c2nc(-c3cc4c(c(OC)c3)OCCN(Cc3cn(C)nc3C)C4)cc(C)c2c1	·	-3.6%	-15.5%	·
N#CC1=C(N)OC2=C(CCc3ccccc32)C1c1ccccc1Cl (stereo not drawn)	3.55µM*	?	?	-6.3%
COc1ccccc1CCc1nc2ccccc2n1C1CCN(C(=O)c2cn3ccsc3n2)CC1	·	-2.8%	-10.5%	·
O=S1(=O)NC(c2ccccc2)CC(CC2CCCCC2)O1 (stereo not drawn)	8.91µM*	-17.6%	i	-9.3%
CC1O[C@@H](O[C@@H]2C(O)C[C@H](O[C@@H]3C(O)C[C@@H](OC4CC[C@@]5(C)C6CC[C@]7(C)C(C8=CC(=O)OC8)CC[C@@]7(O)C6CC[C@@H]5C4)OC3C)OC2C)CC(O)[C@H]1O (stereo partly drawn)	·	0.282µM*	?	·
Cc1nn(C)cc1CN1CCOc2ccc(C(C)(O)COc3ccccc3)cc2C1 (stereo not drawn)	·	?	-3.7%	·
OCC[N+]1(CCc2ccccc2)CCOCC1	·	-5.5%	i	·
CN(Cc1ccon1)C(=O)c1cnn(-c2ncc3c(n2)-c2ccccc2CCC3)c1C1CC1	·	-0.2%	-13.6%	·
Cc1cc(C)nc(SC2=CS(=O)(=O)c3ccccc32)n1	-19.2%	2µM*	12.6µM*	0.8%
CC(=O)OC1CC2C(C)(C)C(=O)CC[C@]2(C)C2CC[C@@]3(C)C(c4ccoc4)OC(=O)C4OC43[C@]12C (stereo partly drawn)	·	-8.5%	-11.7%	·
CCCNC(=O)CS(=O)(=O)Cc1nc(-c2ccccc2C)oc1C	3.55µM*	-20.3%	i	-4.6%
O=C(CSc1nc2ccccc2c(=O)[nH]1)Nc1ccc(Br)cc1	2.2%	4.6%	i	0.9%
COc1ccc(Nc2nc(-c3ccccc3O)nc3ccccc23)cc1	2µM*	?	?	0.1%
